TDP1 cell CPT – growth inhibition of DT40 Tdp1-/-;hTDP1 cells with camptothecin (screen for TDP1 inhibitors). AID 686979. chicken DT40 Tdp1-/-;hTDP1 cells + 20 nM CPT, ATP luminescence, 48 h. Potency, µM (top dose mostly 46.2 µM), for the others: at the highest dose activity change, negative = growth inhibition, actives largely listed as inhibitors. actives 12% (n = 420,000); note: nearly all actives have a fitted effect of over 55% in size
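Cell growth measured by CellTiter-Glo luminescence after a minimum 48 h, 37 C compound exposure with 20 nM CPT in Tdp1-knockout DT40 cells stably expressing hTDP1, seeded 400/well; qHTS titration format.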
TDP1 cell noCPT – qHTS for Inhibitors of human tyrosyl-DNA phosphodiesterase 1 (TDP1): qHTS in cells in absence of CPT; DT40 Tdp1-/- hTDP1 cells, no CPT, ATP luminescence, 48 h; Potency, µM (highest dose often 46.2 µM), inactives show at the top dose activity change, negative = growth inhibition, most hits filed as inhibitors; actives 15% (n = 420,000); note: nearly all actives have a fitted effect of over 55% in size
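Seeded 400 DT40-hTDP1 cells/well (vehicle DMSO, no 20 nM CPT); pinned compounds; ≥48 hr at 37 °C; CellTiter-Glo luminescence as viability measure.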
TDP1 block – blocks human tyrosyl-DNA phosphodiesterase 1; recombinant TDP1, AlphaScreen DNA substrate cleavage; actives 0.28% (n = 350,000); Q9NUW8; Potency, µM (titrated, usually from 130 µM), for the others: at the top dose activity change, negative = inhibition, usual class: inhibitors; note: nearly all actives have a fitted effect of over 40% in size
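Recombinant E. coli-expressed Tdp1 (1 nM) preincubated with compound 15 min at RT, then 5'-biotin/3'-phosphotyrosine-FITC DNA substrate (15 nM) added for 5 min. AlphaScreen beads (10 ug/ml) added, 10 min RT; tyrosine-FITC cleavage read as signal loss.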
GCN5L2 inh – blocks human GCN5L2 histone acetyltransferase | Q92830 | GCN5L2 HAT assay, ThioGlo1 CoA-SH fluorescence | Potency, µM (highest dose often 58.9 µM), inactives show at the highest dose activity change, negative = inhibition, actives largely listed as inhibitors | actives 0.21% (n = 390,000) | AID 504327
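GCN5L2 (20nM final) in 50mM HEPES, 0.1mM EDTA pH 7.5, 0.01% Tween-20 was preincubated 15 min at room temperature with compound, then given ThioGlo1 (50uM), H3(1-25) peptide (75uM) and acetyl-CoA (70uM); CoA-thiol fluorescence (Ex340/Em540) was read at 0 and 20 min.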
VDR inh – vitamin D3 receptor (human) inhibition; Potency, µM, inactives show max response, negative = inhibition, most hits filed as inhibitors; P11473; VDR-SRC2-3 peptide fluorescence polarization, 2 h; AID 504847; actives 0.93% (n = 400,000)
Target sequence (P11473 whole entry, looked up): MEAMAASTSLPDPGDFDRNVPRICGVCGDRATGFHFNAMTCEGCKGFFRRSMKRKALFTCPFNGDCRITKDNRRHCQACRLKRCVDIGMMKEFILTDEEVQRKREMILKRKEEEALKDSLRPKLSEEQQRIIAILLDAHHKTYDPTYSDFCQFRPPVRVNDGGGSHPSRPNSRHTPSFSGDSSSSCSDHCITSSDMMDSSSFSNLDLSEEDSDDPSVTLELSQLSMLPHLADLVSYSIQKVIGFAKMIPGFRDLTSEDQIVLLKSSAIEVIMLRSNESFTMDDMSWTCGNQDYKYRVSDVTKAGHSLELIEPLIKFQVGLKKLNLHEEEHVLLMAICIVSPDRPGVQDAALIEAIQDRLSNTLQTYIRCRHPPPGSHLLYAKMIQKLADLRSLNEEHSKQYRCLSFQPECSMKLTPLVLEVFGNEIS
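Reagent solutions, kept cold and dark, are dispensed first; compounds are then pinned in at 23 nl, plates briefly spun, and incubated 2 h at ambient temperature. Inhibition of VDR–SRC2-3 peptide binding is read by fluorescence polarization.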
PLK1 PBD inh – inhibitors of human PLK1 polo-box domain binding; actives 2.8% (n = 360,000); Potency, µM, for the others: max response, negative = inhibition, actives largely listed as inhibitors; P53350; Plk1 PBD binding of FITC phosphopeptide, fluorescence polarization; note: series mostly up to about 57 µM; nearly all actives have a fitted effect of over 65% in size
Starred values were filed as active, the others as inactive; ? = inconclusive; . = no result shown; [ ] = another dose, or the depositor's remark. Only some compounds are listed: those with a hit (about 18% of all), similar ones and a draw of the others. Calls come from the whole dose curve; as a rule, active = well fitted curve in the direction sought with a large enough effect; inconclusive = small, poorly fitted or top-dose-only effect, or another doubt; inactive = no such curve, though single readings can be large; an effect the other way counts as inactive or inconclusive. % is set by controls: 0 for no effect and ±100 for the full control effect; potency is the fitted concentration of half-maximal effect.

SMILES	TDP1 cell CPT	TDP1 cell noCPT	TDP1 block	GCN5L2 inh	VDR inh	PLK1 PBD inh
Cc1cccc(CN(C)C[C@H]2OCc3cnnn3CCCC(=O)N([C@H](C)CO)C[C@@H]2C)c1	-18%	-23%	.	.	.	-4%
COc1cccc(C2=C(C(C)=O)Sc3nnc(C4CCCCC4)n3N2C(C)=O)c1	7.3µM*	12µM*	0%	-9%	-1%	.
O=C(CC1S/C(=N/N=C/c2ccco2)NC1=O)Nc1cccc(Cl)c1Cl (stereo not given)	11%	1%	2%	-8%	-14%	-12%
O=S(=O)(c1ccccc1Br)N1CCN(c2nc(-c3ccccc3)nc3ccccc23)CC1	?	14µM*	0%	.	-4%	.
O=S(=O)(c1ccc(N2CCN(Cc3ccccc3)CC2)nc1)N1CCCC1	16µM*	?	1%	-2%	12%	3%
NS(=O)(=O)c1ccc(CCNC(=O)C2CC(=O)N(Cc3ccccc3Cl)C2)cc1 (stereo not given)	-3%	13%	1%	-19%	-13%	-5%
O=C(COc1ccc(Cl)cc1)NCCc1csc(-c2ccc(C(F)(F)F)cc2)n1	?	23µM*	-1%	-2%	-1%	.
CCOC(=O)OCC1C=C[C@H](c2cc(-c3ccccc3)ccc2O)C(c2ccc(C(C)=O)cc2)O1 (stereo not given in full)	.	.	14%[21 µM]	.	.	.
O=C(NCC1CCCN(Cc2cccc(F)c2)C1)c1cccc2ccccc12 (stereo not given)	-20%	0%	.	4%	-8%	-8%
Cc1ccc2occ(CC(=O)Nc3ccc(Cl)c(C(F)(F)F)c3)c2c1	21µM*	16µM*	-9%	-14%	-12%	.
CC1SCCN1S(=O)(=O)c1ccc2ccccc2c1 (stereo not given)	-22%	?	5%	-2%	-7%	-3%
CCc1nn(CC(=O)NCc2ccc(OC)cc2OC)c(=O)c2cc3c(OC)cccc3n12	6%	-8%	0%	1%	4%	.
CC1=C(C(=O)Nc2ccccc2)C(c2ccc(O)cc2)n2nc(-c3ccc(Cl)cc3)nc2N1 (stereo not given)	?	?	-1%	-12%	-25%	.
CN(C)Cc1ccccc1-c1nccc(NCc2cccs2)n1	?	?	12%[56.1 µM]	2%	10%	.
Cc1cc(N2CCN(c3ccccc3)CC2)nc(-c2ccccc2)n1	23µM*	10µM*	4%	-8%	1%	-8%
O=C(c1cnc2n(c1=O)CCS2)N(C1CCCCC1)C1CCCCC1	?	23µM*	5%	5%	-5%	-5%
O=C(C(=Cc1ccccc1)CN1CCCCC1)c1ccccc1	0.73µM*	1.5µM*	.	.	?	-18%
COc1cc(CNc2ncnc3c2ncn3[C@H]2CN(Cc3ccc(C(=O)O)cc3)C[C@@H](CO)O2)cc(OC)c1OC	1%	10%	.	.	.	6%
CCCCS(=O)(=O)N[C@@H](Cc1ccc(OCCCCC2CCNCC2)cc1)C(=O)O	3%	-3%	.	.	.	.
CCCCCn1c(=O)[nH]c2cc(C(=O)N3CCN(c4cccc(Cl)c4)CC3)ccc2c1=O	10µM*	?	6%	0%	-1%	.
Cc1cc(C)c2nc(Nc3nc(CSc4nc5ccccc5[nH]4)cc(=O)[nH]3)nc(C)c2c1	-25%	?	.	.	-4%	-18%
COc1cccc(N2CCN(C(=O)c3c(C)oc4ncnc(N5CCCCC5)c34)CC2)c1	?	18µM*	0%	7%	24%	.
COc1cccc(CNC(=O)C2CCN(Cc3cc4ccccc4n3Cc3ccc(C)cc3)CC2)c1	?	21µM*	5%	-2%	10%	.
CC(c1ccco1)N(C(=O)c1cccc(Br)c1)c1ccccn1 (stereo not given)	0%	?	13%	-3%	-6%	-5%
O=C(Cc1csc(N2CCOCC2)n1)N/N=C/c1ccc(O)c(O)c1O	?	?	?	-14%	10%	11µM*
SMILES	TDP1 cell CPT	TDP1 cell noCPT	TDP1 block	GCN5L2 inh	VDR inh	PLK1 PBD inh
O=c1c(CCc2ccccc2)nc2cnc(Oc3ccccc3)nc2n1C[C@H]1CCCO1	?	18µM*	.	-18%	-24%	.
CC(C)(C)c1ccc(-n2ncc3c2CCCC3NC(=O)CN2CCOC2=O)cc1 (stereo not given)	18µM*	16µM*	4%	-1%	13%	-10%
Cc1nc2ccccc2cc1C(=O)NCc1ccccc1	?	13µM*	.	.	-15%	-20%
COc1ccc(S(=O)(=O)NCCc2nnc3ccc(SCC(=O)Nc4ccc(C(F)(F)F)cc4)nn23)cc1	?	23µM*	0%	-5%	6%	.
CN1CCc2c(sc(NC(=O)c3ccc(S(=O)(=O)N4CCc5ccccc54)cc3)c2C(N)=O)C1	.	.	.	-14%	.	.
COc1ccc(CCn2c(C)cc(C(=O)CN3C(=O)C(=O)N(Cc4ccco4)C3=O)c2C)cc1	13µM*	9.2µM*	4%	-8%	6%	-17%
CC(C)C[C@H]1CNC(=S)N1CC1CCCN1C[C@H](CC(C)C)N1C[C@H](CC(C)C)N(CCc2ccccc2)C1=S (stereo not given in full)	8.2µM*	5.8µM*	.	.	-6%	-3%
Cc1noc(/C=C/c2ccccc2F)c1S(=O)(=O)N1CCC(C(=O)Nc2ccc(C#N)cc2)CC1	12µM*	8.2µM*	7%	-16%	1%	.
O=C(NCC1CCCO1)C(c1ccncc1)N(Cc1ccc(F)cc1)C(=O)CN1C(=O)c2ccccc2S1(=O)=O (stereo not given)	3%	?	2%	1%	-3%	-6%
O=C(N/N=C/c1cccc(O)c1)c1cc(-c2ccccc2)nc2ccccc12	2.3µM*	?	.	?	3%	-3%
CCOc1ccc(-c2nonc2NC(=O)c2oc3c(C)c(C)ccc3c2C)cc1OCC	15µM*	16µM*	6%	-3%	0%	.
CCCCC(=O)Nc1ccc(C(=O)OCc2cc(=O)n3ccsc3n2)cc1	?	16µM*	-1%	20%	-2%	.
Cc1ccc(CSc2nc3ccccc3c(=O)n2Cc2ccco2)cc1	?	?	-3%	-8%	-10%	27µM*
O=C(C1CCN(S(=O)(=O)Cc2ccccc2)CC1)N1CCN(c2cccc(C(F)(F)F)c2)CC1	-20%	?	9%	-4%	9%	.
CN=C1c2cc3cc(OC)ccc3n2CCN1Cc1ccccc1	3.3µM*	2.9µM*	6%	-18%	-4%	-14%
CCc1cc(-c2[nH]ncc2-c2nc3ccccc3n2C)c(O)cc1O	-20%	?	6%	-1%	-14%	-13%
Cc1nn(C)c(Cl)c1NC(=O)OCc1ccc(F)cc1	?	16µM*	-2%	35%	-3%	-9%

Assay outcomes deposited in PubChem by National Center for Advancing Translational Sciences (NCATS).
